Drawing on PubChem BioAssay AID651640 (Broad Institute, 2012), this text covers CPE inhibition for 42 compounds.

Hit rate of the full screen: of about 350,000 compounds, about 6,000 (1.7%) were called active. Roughly 5% stayed inconclusive and do not appear here. Cut-off read from the data, not from the text of the source: active = CPE inhibition above about 20% (passing the limit was not always enough); inconclusive = no clear call, values can overlap the other calls; tested in BHK-21 cells. The entries come from a sample that favours actives as a whole.

A short description of the assay: protection of cells from dengue 2 killing – plate reader, single concentration, primary screen (AID 651640).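 Note: 0% = median of neutral control wells and 100% = median of positive control wells.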 The conditions noted are these: DENV2-infected cells, cytopathic effect rescue, at 9.99 µM, stronger effect = higher value. A general note: Cytopathic effects are the visible damage that an infection or toxin causes in cultured cells.
For `Cc1ccc(S(=O)(=O)N(C)C[C@H]2Oc3c(NS(=O)(=O)c4cccs4)cccc3C(=O)N([C@@H](C)CO)C[C@@H]2C)cc1`, the CPE inhibition was -0.283% (inactive).
For `Cc1cccc(S(=O)(=O)N2C[C@@H](O)COC[C@H]3O[C@H](CC(=O)N4CCN(C)CC4)CC[C@@H]32)c1`, the CPE inhibition was 0.654% (inactive).
With `O=C(C[C@@H]1CC[C@H]2[C@@H](COC[C@@H](O)CN2C(=O)Nc2ccc(F)cc2)O1)NCC1CC1`, the CPE inhibition was -0.669% (inactive).
In the case of `C[C@@H]1CCCCO[C@@H](CN(C)C(=O)Nc2ccc(C(F)(F)F)cc2)[C@H](C)CN([C@H](C)CO)C(=O)c2cc(NC(=O)C3CCCCC3)ccc2O1`, the CPE inhibition was 22.5% (active).
Take `CC(=O)c1c(N2CCN(c3ccc(F)cc3)CC2)nc(=S)n(-c2ccccc2)c1C`: the CPE inhibition is 46.2% (active).
In the case of `COc1ccc(S(=O)(=O)Nc2cccc3c2O[C@H](CN(C)S(=O)(=O)c2ccc(OC)cc2)[C@@H](C)CN([C@H](C)CO)C3=O)cc1`, the CPE inhibition is 21.2% (active).
With `C[C@@H]1CCCCO[C@H](CN(C)S(=O)(=O)c2ccc(Cl)cc2)[C@H](C)CN([C@@H](C)CO)C(=O)c2cc(NS(=O)(=O)c3cccs3)ccc2O1` the figure was 63.8% (active); with `C[C@@H]1CN([C@@H](C)CO)C(=O)c2cc(NC(=O)Cn3cnnn3)ccc2O[C@H]1CN(C)Cc1ccc(C(F)(F)F)cc1`, -5.69% (inactive); with `C/C=C/c1cnc2c(c1)C(=O)N([C@@H](C)CO)C[C@@H](C)[C@@H](CN(C)C(=O)c1cnccn1)O2`, 2.38% (inactive).
`Cc1noc(C)c1CCC(=O)N1CCCC(CO)(Cc2ccccc2)C1` (configuration not stated): the CPE inhibition is 7.18% (inactive).
The same measure for `O=C(C[C@H]1C[C@H]2c3cc(NC(=O)Nc4ccccc4)ccc3O[C@H]2[C@H](CO)O1)NC1CCCC1`: 16.7% (inactive); for `O=C(c1ccccc1F)N1CC(=O)N2[C@H](CO)[C@H](c3ccc(-c4cccnc4)cc3)[C@H]2C1`: 8.17% (inactive); for `C/C=C/c1ccc([C@@H]2[C@H](CO)N(CC3CCCC3)C23CN(C(=O)CC)C3)cc1`: 2.47% (inactive).
As for `COc1ccc2c3c([nH]c2c1)[C@@H](CO)N(Cc1cccc(F)c1)CC31CN(CC2CC2)C1`, the CPE inhibition was 2.63% (inactive).
For `CCc1ccc(C(=O)CSc2nnc(C)c(=O)[nH]2)cc1`, the CPE inhibition is -2.63% (inactive).
In the case of `O=C(CN1CCOCC1)N1CCCCN2[C@@H](CO)[C@H](c3ccc(-c4ccccc4)cc3)[C@@H]2C1`, the CPE inhibition was -4.15% (inactive).
The same measure for `O=C(C1CCCN(S(=O)(=O)c2ccccc2)C1)N1CCN(c2ccc(F)cc2)CC1` (configuration not stated): -0.979% (inactive).
On to `CCCN1[C@H](C(=O)N2CCOCC2)[C@@H](CO)[C@@H]2Cn3c(ccc(/C=C/c4ccccc4)c3=O)[C@@H]21`, for which the CPE inhibition is 14.1% (inactive).
As to `CC(C)NC(=O)N(C)C[C@H]1Oc2ncc(-c3ccccc3F)cc2C(=O)N([C@@H](C)CO)C[C@@H]1C`, the CPE inhibition was -8.68% (inactive).
With `Cc1ccc(C2Nc3ccccc3C(=O)N2CCN2CCNC2=O)cc1` (configuration not stated) the figure was -0.485% (inactive); with `CC(C)NC(=O)N(C)C[C@@H]1Oc2ncc(C3=CCCCC3)cc2C(=O)N([C@H](C)CO)C[C@@H]1C`, 4.71% (inactive).
For the compound `COc1ccc2c3c([nH]c2c1)[C@H](CO)N(C(=O)Nc1ccc(F)cc1)CC31CN(S(=O)(=O)c2cccc(F)c2)C1`, the CPE inhibition is 1.82% (inactive).
Regarding `Cc1ccc(S(=O)(=O)N(C)C[C@@H]2Oc3c(NC(=O)Nc4ccccc4)cccc3C(=O)N([C@H](C)CO)C[C@H]2C)cc1`, the CPE inhibition is 5.91% (inactive).
With `CCCNC(=O)Nc1ccc2c(c1)OC[C@H](C)N(Cc1ccccc1)C[C@H](C)[C@H](OC)CN(C)C2=O` the figure was 14.2% (inactive).
`Cc1ccc(C(=O)N2CCN(S(=O)(=O)N3CCOCC3)CC2)cc1`: the CPE inhibition is -4.28% (inactive).
As to `COc1ccc(C#Cc2ccc3c(c2)[C@]2(C(=O)N3)[C@H](C(=O)N3CCCCCCC3)[C@H]3C(=O)O[C@H](c4ccccc4)[C@H](c4ccccc4)N3[C@@H]2c2ccc(O)cc2)cc1`, the CPE inhibition was 16.4% (inactive).
For the compound `N#C[C@H]1[C@H](c2ccc(C#Cc3ccc(F)cc3)cc2)[C@@H](CO)N1C(=O)C1CCCC1`, the CPE inhibition is 22.7% (active).
As for `CCOC(=O)/C=C/c1ccccc1O`, the CPE inhibition was -9.35% (inactive).
For `COc1ccc(CNC(=O)C2CCCC2)cc1`, the CPE inhibition is -2.88% (inactive).
`CCCN(C)C[C@@H]1Oc2ncc(-c3ccccc3F)cc2C(=O)N([C@@H](C)CO)C[C@@H]1C`: the CPE inhibition is 38.8% (active).
Consider `C[C@@H]1CCCCO[C@@H](CN(C)Cc2ccncc2)[C@H](C)CN([C@@H](C)CO)C(=O)c2cc(NS(=O)(=O)c3ccccc3)ccc2O1`, for which the CPE inhibition was -0.228% (inactive).
With `COc1cccc(NC(=O)CN(C)CC(=O)Nc2ccc3c(c2)CCC3)c1` the figure was 4.15% (inactive); with `CN1C(=O)c2cc(NS(=O)(=O)c3ccccc3F)ccc2OC[C@@H]2O[C@@H](CC(=O)NC3Cc4ccccc4C3)CC[C@@H]21`, 11.5% (inactive).
`Cc1c(C)n2c(SCC(=O)N3CCCC3)nnc2[nH]c1=O`: the CPE inhibition was 13.9% (inactive).
Take `C[C@@H]1CCCCO[C@H](CN(C)Cc2ccccc2)[C@@H](C)CN([C@H](C)CO)C(=O)c2cc(NC(=O)Cc3ccccc3)ccc2O1`: the CPE inhibition is -14% (inactive).
As for `OC[C@@H]1[C@H](c2ccc(C#Cc3ccccc3)cc2)[C@@H]2CN(Cc3cncnc3)CCCCN12`, the CPE inhibition is 4.64% (inactive).
With `CCc1nc2c(OCCc3cccc(OC)c3)cccn2c1N(C)C(=O)c1ccc(C)cc1`, the CPE inhibition was 35.1% (active).
Take `O=C(C[C@@H]1C=C[C@@H](NC(=O)c2ccccc2)[C@H](CO)O1)NCCc1ccncc1`: the CPE inhibition was -5.54% (inactive).
As for `Cc1cc(NS(=O)(=O)c2ccc(NC(=S)NC(=O)c3ccc(F)cc3Cl)cc2)no1`, the CPE inhibition is 78.9% (active).
With `C[C@@H]1CN([C@@H](C)CO)C(=O)c2cc(NC(=O)Cc3ccccc3)ccc2O[C@@H]1CN(C)CC1CCCCC1`, the CPE inhibition is 2.75% (inactive).
In the case of `O=C(C[C@@H]1CC[C@@H]2[C@H](COC[C@H](O)CN2C(=O)Cc2ccccc2)O1)NC1CCC1`, the CPE inhibition was 34.4% (active).
In the case of `Clc1cccc2c1C1CC2CCN1Cc1ccccc1` (configuration not stated), the CPE inhibition was -7.07% (inactive).
